Measurements reported in PubChem BioAssay (NCI).
The panel holds about 79,000 compounds, 15% with a hit somewhere; the sample as a whole holds those more often. Unmarked numbers belong to inactive results. Active and inactive are the calls of the source. Cut-off read from the data, not from the text of the source: active = growth inhibition above about 70%; inactive = the rest.

Test: NCI Yeast Anticancer Drug Screen. Data for the mlh1 rad18 strain (AID 175)
Conditions: S. cerevisiae mlh1 rad18 strain growth inhibition; at 50.0 µM; stronger effect = higher value
Procedure: Growth inhibition of yeast strains with defined genetic alterations is measured as a screen for potential anti-cancer activity. Selected strains with alterations in DNA damage repair or cell cycle control were exposed to compounds and growth inhibition was measured relative to vehicle treated controls. The strain used in this assay is mlh1 rad18

**Q.** For `CC(C)/C(Cl)=N/OC(=O)Nc1cccc(C(F)(F)F)c1`, which growth inhibition is on record?
**A.** -91.7%

**Q.** For `O=C(/C=C/C=C/c1ccccc1)c1ccc(Cl)cc1`, which growth inhibition is on record?
**A.** 3.5%

**Q.** For `COc1ccc(C(C(N)=O)N2CCCC2)cc1` (stereo not given), which growth inhibition is on record?
**A.** 16.6%

**Q.** For `COc1cc(Oc2c(C)c(Cl)c(OC)c(Cl)c2OC)c2c(c1Cl)COC2=O`, which growth inhibition is on record?
**A.** 22.8%

**Q.** With `CCOC(=O)/C=C(\C)Nc1ccc(F)cc1` as the molecule, how does the growth inhibition read?
**A.** 14.2%

**Q.** With `O=S(=O)(O)c1ccc(-c2ccccc2)cc1` as the molecule, how does the growth inhibition read?
**A.** -5.4%

**Q.** For `CC1(C)C2CCC1(CS(=O)(=O)O)C(=O)C2` (stereo not given), which growth inhibition is on record?
**A.** -1.2%

**Q.** Which growth inhibition does the source give for `COC(=O)c1ccc(NC(=O)O/N=C(\Cl)C(C)C)cc1` here?
**A.** 0.75%

**Q.** Which growth inhibition does the source give for `O=C1C2C3C=CC(C2C(=O)N1CO)C1C2C(=O)N(CO)C(=O)C2C31` (stereo not given) here?
**A.** 2.2%

**Q.** For `O=C(O)c1cc(C(=O)O)cc([N+](=O)[O-])c1`, which growth inhibition is on record?
**A.** 7.35%

**Q.** With `Cc1cc(N(CCC#N)CCC#N)ccc1/C=N/NC(=O)c1cc(Cl)ccc1O` as the molecule, how does the growth inhibition read?
**A.** -32%

**Q.** For `S=c1[nH]nc(NC2CCCCC2)s1`, which growth inhibition is on record?
**A.** -7.1%

**Q.** Which growth inhibition does the source give for `Cc1ccc(CNc2ccc(I)cc2)cc1` here?
**A.** 33.9%

**Q.** For `CCOc1ccc(NC(=S)NC2CCCCCCCCCCC2)cc1`, which growth inhibition is on record?
**A.** 32.9%

**Q.** With `CCN(CC)C(C(=O)Nc1ccccc1)C(=O)Nc1ccccc1` as the molecule, how does the growth inhibition read?
**A.** -4.9%

**Q.** For `OCCN(CCO)C(CO)(CO)CO`, which growth inhibition is on record?
**A.** 24.8%

**Q.** Which growth inhibition does the source give for `O=C1c2ccccc2C(=O)N1CNc1ccc(Cl)cn1` here?
**A.** -24.6%

**Q.** Which growth inhibition does the source give for `CC(C)=CCc1cc(C2COc3cc4c(c(O)c3C2=O)C=CC(C)(C)O4)c(O)cc1O` (stereo not given) here?
**A.** 88% (active)

**Q.** For `Cc1ccc2oc(C)[n+](CCC(=O)O)c2c1`, which growth inhibition is on record?
**A.** 42%

**Q.** For `C[N+]12CCC34c5ccccc5NC3C3C(CC(=O)[O-])OCC=C(C1)C3CC42` (stereo not given), which growth inhibition is on record?
**A.** -31%

**Q.** For `C[Si](C)(CCl)N[Si](C)(C)CCl`, which growth inhibition is on record?
**A.** -6.1%

**Q.** With `COc1ccccc1Oc1ccc(N=Cc2ccc(C)cc2)cc1` as the molecule, how does the growth inhibition read?
**A.** 5.3%

**Q.** With `CCCCCCCCCC(O)CCCCC` (stereo not given) as the molecule, how does the growth inhibition read?
**A.** 15.3%

**Q.** For `NC1N=C(c2ccc(Cl)cc2)C2=C(N1)c1ccccc1CC2` (stereo not given), which growth inhibition is on record?
**A.** -50.7%

**Q.** Which growth inhibition does the source give for `CCC(c1ccc(N(C)C)cc1)C1NC(=S)NC1=O` (stereo not given) here?
**A.** -9.55%

**Q.** Which growth inhibition does the source give for `CC1CCN(c2ccc([N+](=O)[O-])cc2[N+](=O)[O-])CC1` here?
**A.** 25.6%

**Q.** Which growth inhibition does the source give for `COc1ccc(C(=O)CC2CCCC(CC(=O)c3ccc(OC)cc3)N2C)cc1` (stereo not given) here?
**A.** 30.4%

**Q.** For `Cc1ccc2c(sc(-c3ccc4c(c3)sc(-c3ccc5c(c3)sc(-c3ccc(N(C)C)cc3)[n+]5C)[n+]4C)[n+]2C)c1S(=O)(=O)O` (tested in a mixture with another compound), which growth inhibition is on record?
**A.** 70.4% (active)

**Q.** For `COc1cc(N(CCC#N)CCC#N)ccc1/C(N=Nc1ccc(Cl)cc1)=N/NC(=O)c1cc(Br)ccc1O`, which growth inhibition is on record?
**A.** 52%

**Q.** For `O=C(Cc1nc2ccccc2[nH]c1=O)N/N=C/c1ccc2c(c1)CCC2`, which growth inhibition is on record?
**A.** -37.4%

**Q.** Which growth inhibition does the source give for `Nc1ccccc1SC1CC(=O)N(c2ccccc2Cl)C1=O` (stereo not given) here?
**A.** -6.5%

**Q.** With `O=C(/C=C(\[O-])c1ccccc1)CCCCCCC(=O)/C=C(\[O-])c1ccccc1.O=C(/C=C(\[O-])c1ccccc1)CCCCCCC(=O)/C=C(\[O-])c1ccccc1.O=C(/C=C(\[O-])c1ccccc1)CCCCCCC(=O)/C=C(\[O-])c1ccccc1.[Y+3].[Y+3]` as the molecule, how does the growth inhibition read?
**A.** -1.85%

**Q.** For `N#CC1(C#N)N[C@@H](c2ccsc2)[C@H]2C(=O)N(c3ccccc3)C(=O)[C@H]21`, which growth inhibition is on record?
**A.** -4.05%

**Q.** Which growth inhibition does the source give for `Cc1ccc(CNc2ccc(F)cc2)cc1` here?
**A.** 19.8%

**Q.** For `CCCCCCC(=O)CCCC(C)CCCC(C)C` (stereo not given), which growth inhibition is on record?
**A.** -3.85%

**Q.** Which growth inhibition does the source give for `Cc1ccc(/C=N/Nc2nc3ccccc3s2)s1` here?
**A.** -11.2%

**Q.** For `COc1ccc(N=C(C)C(C)=Nc2ccc(OC)cc2)cc1`, which growth inhibition is on record?
**A.** -17.7%

**Q.** For `COc1ccc(NC(=S)Nc2ccccn2)cc1`, which growth inhibition is on record?
**A.** 0.65%

**Q.** Which growth inhibition does the source give for `CN1C(=S)c2ccccc2S1(=O)=O` here?
**A.** 24.2%

**Q.** With `O=C(O)c1n[nH]nc1Cl` as the molecule, how does the growth inhibition read?
**A.** 19.2%
